The results in this text go back to PubChem BioAssay (NCATS).

Results filed as inconclusive are left out. A call without a number means that no potency is given here. Activity calls are given as the source filed them. Calls come from the whole dose curve.
Potency is the fitted concentration of half-maximal effect.

This experiment is described as follows: S16 Schwann cell PMP22 intronic element beta-lactamase assay (AID 624044). Note: nearly all actives have a fitted effect of over 15% in size. Particulars: S16 rat Schwann cells, PMP22 element beta-lactamase FRET, 24 h; series mostly up to 38.3 µM. The source says: Description: Charcot-Marie-Tooth-Association [CMTA] National Center for Advancing Translational Sciences [NCATS] Charcot-Marie-Tooth (CMT) disease was first characterized by Jean-Martin Charcot and Pierre Marie in France and, independently, by Howard Henry Tooth in England in 1886. CMT is one of the most common inherited neurological diseases, affecting approximately 1 in 2,500 Americans. […] The most prevalent type of CMT is known as CMT1A and caused by a duplication of the PMP22 gene which leads to over-expression of this protein. PMP22 is a glycosylated intrinsic membrane protein accounting for 2-5% of the myelin protein content, and its over-expression results in demyelination and subsequently axonal loss. A pair of cellular transcription-based assays was developed in the S16 rat Schwann cell lines (Hai, M., et al., 2002) stably transfected with orthogonal reporters - firefly luciferase (Fluc) and beta-lactamase (beta-Lac) - whose expression is driven by an intronic regulatory element of the PMP22 gene (Jones, E.A., et al., 2011) to recapitulate endogenous expression of PMP22. The current assay employs Blac as a reporter of PMP22 expression. A comprehensive library of approved drugs, the NCGC Pharmaceutical Collection (Huang, R., et al., 2011), was screened in the cross-validating platform of the orthogonal reporter assays to identify drug modulators inhibitory towards PMP22 expression. A set of counter-screens was devised to address non-specific activity of the library. An ATP-dependent CellTiter-Glo assay (developed by Promega Corp) was utilized to control cell viability. In addition, biochemical Fluc enzyme assay was performed to assess direct inhibition of the Fluc enzymatic activity. References Hai, M., Muja, N., DeVries, G.H., Quarles, R.H. and Patel, P.I. Comparative analysis of Schwann cell lines as model systems for myelin gene transcription studies. J Neurosci Res, 2002. 69(4): pp 497-508 Huang, R., Southall, N., Wang, Y., Yasgar A., Shinn P., Jadhav, A. , Nguyen, D.-T. and Austin, C.P., The NCGC pharmaceutical collection: a comprehensive resource of clinically approved drugs enabling repurposing and chemical genomics. Sci Transl Med, 2011. 3(80): p. 80ps16.
S16 Schwann cell PMP22 intronic element beta-lactamase assay The beta-Lac-expressing S16 cells were seeded in black clear-bottom 1536 well plates at between 500-750 cells/6uL in DMEM medium containing 10% FBS, w/o phenol red. After overnight incubation at 37 degree Celsius/5% C02, 23 nL of compounds or DMSO were delivered to each well using a pin tool, followed by 24h-incubation at 37 degree Celsius/5% C02. Then one microl of LiveBLAzer FRET B/G detection mix (Invitrogen) was added to each well. An EnVision plate reader (PerkinElmer) was used to detect the dual beta-Lac output composed of fluorescence at 460nm for beta-Lac expression and FRET at 535nm for cell viability. The % signal at 535 nm was scaled to a full range of DMSO and zero and then normalized using the maximum response observed in the screen as 100% activity. The % signal at 460nm was normalized to the average readings of potassium clavulanate (a positive control) - treated cells relative to DMSO-treated cells (0% Activity). The concentration-effect curves were then classified based on curve quality (r2), response magnitude and degree of measured activity.
For the compound `C[C@]12CCC(=O)C=C1CC[C@@H]1[C@H]2[C@@H](O)C[C@@]2(C)[C@H]1CC[C@]2(O)C(=O)CO`, the Potency entry is “inactive”.

`Cc1c(OCC(F)(F)F)ccnc1CS(=O)c1nc2ccccc2[nH]1` (stereo not given): the Potency entry is “inactive”. The entry for `CC(C)c1ccc2oc3nc(N)c(C(=O)O)cc3c(=O)c2c1` is “inactive”; for `CN(c1nccc(=O)[nH]1)C1CCN(c2nc3ccccc3n2Cc2ccc(F)cc2)CC1` it is “inactive”. The entry for `CCC1=C(C)CN(C(=O)NCCc2ccc(S(=O)(=O)NC(=O)NC3CCC(C)CC3)cc2)C1=O` (stereo not given) is “inactive”; for `COc1c2occc2cc2ccc(=O)oc12` it is “inactive”; for `CC1(C)NC(=O)N(c2ccc([N+](=O)[O-])c(C(F)(F)F)c2)C1=O` it is “inactive”. The entry for `CC(C)(S)[C@@H](N)C(=O)O` is “inactive”; for `CNC[C@@H](O)[C@@H](O)[C@H](O)[C@H](O)CO` it is “inactive”; for `O=P(O)(O)C(O)(Cn1ccnc1)P(=O)(O)O` it is “inactive”. Regarding `C[Se]CCC(N)C(=O)O` (stereo not given), the Potency entry was “inactive”. For the compound `CCN(CCO)CCCC(C)Nc1ccnc2cc(Cl)ccc12` (stereo not given), the Potency result was “inactive”. Then `O=C(O)c1cn(-c2ccc(F)cc2)c2cc(N3CCNCC3)c(F)cc2c1=O`, with “inactive”.

Regarding `CCOc1cc(CC(=O)N[C@@H](CC(C)C)c2ccccc2N2CCCCC2)ccc1C(=O)O`, the Potency result was “inactive”. For the compound `Nc1ccc(S(N)(=O)=O)cc1`, the Potency result is “inactive”.

As for `C[C@H](Cn1cnc2c(N)ncnc21)OCP(=O)(O)O`, the Potency entry was “inactive”.

As for `NS(=O)(=O)c1cc(C(=O)O)c(NCc2ccco2)cc1Cl`, the Potency result is “inactive”. Then `CS(=O)(=O)OCCCCOS(C)(=O)=O`, with “inactive”; and `Oc1ccc(OCc2ccccc2)cc1`, with 6.73 µM (active); and `CCc1nc(N)nc(N)c1-c1ccc(Cl)cc1`, with 9.99 µM (active). In the case of `O=c1oc2cc(O)ccc2s1`, the Potency result is “inactive”. The entry for `O=C(NCC1CCCCN1)c1cc(OCC(F)(F)F)ccc1OCC(F)(F)F` (stereo not given) is “inactive”; for `Cc1nc2n(c(=O)c1CCN1CCC(c3noc4cc(F)ccc34)CC1)CCCC2` it is “inactive”; for `CCOC(=O)c1c(C)n(C)c2ccc(O)cc12` it is “inactive”. As to `Cc1ccc(C)c(OCCCC(C)(C)C(=O)O)c1`, the Potency entry was “inactive”. The entry for `O=C1CCc2ccc(OCCCCN3CCN(c4cccc(Cl)c4Cl)CC3)cc2N1` is “inactive”.

`CC1(C)CCC(C)(C)c2cc(NC(=O)c3ccc(C(=O)O)cc3)ccc21`: the Potency result is “inactive”. Then `O=C1c2ccccc2-c2n[nH]c3cccc1c23`, with “inactive”. With `CC[C@]1(O)C[C@H]2CN(CCc3c([nH]c4ccccc34)[C@@](C(=O)OC)(c3cc4c(cc3OC)N(C=O)[C@H]3[C@@](O)(C(=O)OC)[C@H](OC(C)=O)[C@]5(CC)C=CCN6CC[C@]43[C@@H]65)C2)C1`, the Potency is 0.282 µM (active). Then `CC1=C(C)C(=O)C(C(CCCCCC(=O)O)c2ccccc2)=C(C)C1=O` (stereo not given), with “inactive”; and `CCCCCCCCCCCCCCCCCCCCCCO`, with “inactive”. Then `CCCCC(CC)COC(=O)C(C#N)=C(c1ccccc1)c1ccccc1` (stereo not given), with “inactive”; and `CCC[C@@H]1C[C@@H](C(=O)N[C@@H]([C@H]2O[C@H](SC)[C@H](O)[C@@H](O)[C@H]2O)[C@@H](C)O)N(C)C1`, with “inactive”; and `COC1=C(OC)C(=O)C(CCCCCCCCCCO)=C(C)C1=O`, with “inactive”. The entry for `CCCCCCCCOc1ccccc1C(=O)Nc1ccc(C(=O)OCC[N+](C)(CC)CC)cc1` is “inactive”; for `CCCCc1ccc2nc(NC(=O)OC)[nH]c2c1` it is 0.239 µM (active). `Cc1cc2cc3c(C)cc(=O)oc3c(C)c2o1`: the Potency entry was “inactive”. Regarding `N[C@@H](Cc1cc(I)c(Oc2cc(I)c(O)c(I)c2)c(I)c1)C(=O)O`, the Potency result is “inactive”.

For `c1ccc2[nH]c(-c3cscn3)nc2c1`, the Potency entry is “inactive”. As for `O=C(OC1C[C@H]2CC[C@@H](C1)[N+]21CCCC1)C(O)(c1ccccc1)c1ccccc1` (stereo not given in full), the Potency entry was “inactive”.
